Test results from PubChem BioAssay AID1985 (Southern Research Specialized Biocontainment Screening …, 2009).
The campaign covered roughly 2,300 compounds. About 1,000 (43%) were called active. So high a share suggests a set chosen from earlier hits. The list shows a part of the results. Results with a measured potency or affinity are listed apart. Unmarked numbers belong to inactive results. No rule for the calls is given here.

assay: modified counter assay using GFP fluorescence, PhoP regulon inhibitor project, dose response (AID 1985); conditions: S. Typhi, 4 h; series mostly up to 150 µM; inhibition: at the top concentration

| Compound | inhibition |
| --- | --- |
| COc1ccc(CC(=O)Nc2ncc([N+](=O)[O-])s2)cc1OC | 37.9% |
| Cc1ccc(CNC(=O)CCC(=O)Nc2nnc(C)s2)cc1 | 6.87% |
| O=C(c1cc2c(s1)-c1ccccc1S(=O)(=O)C2)N1CCN(Cc2ccccc2)CC1 | 4.65% |
| COCc1ccc(C(=O)Nc2ccc(C(=O)O)cc2)o1 | 28.9% |
| COc1cccc(OC)c1C(=O)Nc1ccc(N2CCN(S(C)(=O)=O)CC2)cc1 | 8.9% |
| COC(=O)C1=C(C)N(C2CCCC2)C(=O)C1(NC(C)=O)C(F)(F)F (centres undefined) | -18.9% |
| NC(=O)c1cc(C(=O)c2cccc(Cl)c2Cl)c[nH]1 | 24.7% |
| Cc1cnc(C(=O)Nc2nnc(C)s2)cn1 | 14.5% |
| O=C1C=C(Nc2ccccc2O)c2ccccc2C1=O | 31.8% |
| CCCCOc1ccc(CN2CCC(O)CC2)cc1 | 17.8% |
| CCCCCCOc1ccc(N2C(=O)CC(SC(=NCC)NCC)C2=O)cc1 (centres undefined) | 2.18% |
| CN(C)CCCN1c2ccccc2Sc2ccc(C(F)(F)F)cc21 | 30.6% |
| O=C1NC(=S)S/C1=C1\Sc2ccccc2N1CCCS(=O)(=O)O | 2.35% |
| O=C(Cc1ccc(F)cc1)NC1CCCC1 | 12.7% |
| Cc1ccc(C)c(OCc2ccc(C(=O)NN)o2)c1 | 27.3% |
| Cn1ncc(N=Cc2ccccc2O)c1C(=O)N1CCOCC1 | -12.2% |
| O=C(NC1CCCCC1)c1ccc(S(=O)(=O)NCc2cccnc2)cc1 | -17.7% |
| Cc1nc(-c2ccc(C(=O)N3CCOCC3)cc2)cs1 | 10.6% |
| Cc1ccc(C)c(NC(=O)c2ccccc2O)c1 | -7.11% |
| C[C@]1(OC(=O)/C=C/c2ccccc2)C[C@@H](O)[C@]2(O)C=CO[C@@H](O[C@@H]3O[C@H](CO)[C@@H](O)[C@H](O)[C@H]3O)[C@@H]21 | 5.08% |
| C1=Nc2ccccc2CN1c1ccccc1 | 7.62% |
| COc1ccc(C(C(=O)Nc2ccc(C(C)C)cc2)N(Cc2ccco2)C(=O)CC2NC(=O)NC2=O)cc1 (centres undefined) | -6.35% |
| Cc1ncc([N+](=O)[O-])n1CC(=O)NC1CCCC1 | 1.84% |
| CC(=O)NS(=O)(=O)c1ccc(Nc2ccc([N+](=O)[O-])c3nonc23)cc1 | 34.2% |
| O=C1CC(=O)CC(c2ccco2)C1 | 28.2% |

| Compound | inhibition |
| --- | --- |
| CC1=C([N+](=O)[O-])C(c2ccccc2)C2=C(N1)c1ccccc1C2=O (centres undefined) | 24.3% |
| COc1ccccc1C(=O)Nc1nnc(-c2ccc(F)cc2)o1 | 26.4% |
| N#CC1=C2N=C(N)c3ccccc3N2C2=C(C(=O)CCC2)C1c1cccc(Cl)c1 (centres undefined) | 5.41% |
| O=C1c2ccccc2NC(c2cccc([N+](=O)[O-])c2)N1CCc1ccccc1 (centres undefined) | 9.59% |
| CCS(=O)(=O)N1CCN(C(=O)c2ccco2)CC1 | -24.8% |
| COc1cc(S(=O)(=O)N2CCN(C(=O)c3ccco3)CC2)c(OC)cc1C | -10.2% |
| COc1ccccc1NC(=O)Cn1nc(-c2ccncc2)nc1SCC(=O)NC1CCCC1 | -1.02% |
| O=C(CCNS(=O)(=O)c1cccc2nonc12)N1CCN(c2cccc(Cl)c2)CC1 | 7.36% |
| C=CCN(c1ccccc1)S(=O)(=O)c1cccc2cccnc12 | -2.13% |
| CC1CC(C)CN(S(=O)(=O)c2cccc3cccnc23)C1 (centres undefined) | -4.37% |
| CCN(CC)C(=O)C(=O)c1cn(CC(=O)N2CCc3ccccc3C2)c2ccccc12 | 21.2% |
| CC(=O)Oc1ccc(C(=O)Nc2ccc3c(c2)C(=O)N(CCC(=O)O)C3=O)cc1 | 13.5% |
| Brc1ccc2c(c1)CN1CCCC1=N2 | 37.3% |
| Cc1n[nH]c(=O)nc1NCCc1ccccc1 | -1% |
| c1ccc(CNc2nc(-c3ccccn3)nc3ccccc23)cc1 | 0.55% |
| CCOC(=O)COc1cccc2c(=O)n(CC(=O)N3CCCCC3)ccc12 | -13.4% |
| CC(=O)CC1OC(=O)C(Br)=C1NCc1ccccc1 (centres undefined) | 3.89% |
| COC(=O)CNc1n[nH]c(=S)[nH]c1=O | 25.4% |
| COc1ccc(C(=O)C[n+]2cc(Br)cc3ccccc32)cc1[N+](=O)[O-] | 4.84% |
| O=C(C[n+]1cc(Br)cc2ccccc21)c1ccc(F)cc1 | 21.7% |
| CCOCCCNC(=O)CN1CCN(Cc2ccccc2C)C1=O | -10.6% |
| COC(=O)c1cc2ccsc2n1CC(=O)N(C)c1ccccc1 | 22.5% |
| COC(=O)c1c(-c2cccc(C)c2)csc1N | 7.62% |
| CC(C)(C)CC(=O)Nc1nnc(SCC(=O)N2CCCCC2)s1 | 19.3% |
